Data reported in PubChem BioAssay.
Activity calls are given as the source filed them.

Tests used:
[1] = anti-His antibody binders, primary screen, artefact control for SMM control protein annotation, biochemical, small-molecule microarray, 635 nm fluorescence (AID 1128); conditions: anti-His Alexa647 antibody binding, higher = more signal;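 further: score merges feature fluorescence with signal-to-noise for each printed compound spot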
[2] = system: Human papillomavirus type 1a E7 protein (residues 1-88); assay: HPV1a E7 small-molecule binders, primary screen, biochemical, small-molecule microarray, residues 1-88, 635 nm (AID 1129); conditions: small-molecule microarray binding, fluorescence 635 nm; higher = more signal
[3] = target: Focal adhesion kinase 1 (Homo sapiens) (UniProt Q05397); assay: small-molecule microarray binders of FAK, primary screen, biochemical, 635/667 nm fluorescence, BSA, DTT (AID 1130); conditions: PTK2 binding, 635 nm fluorescence, higher = more signal;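 further: composite of spot emission at 667 nm and signal to noise over triplicate slides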
[4] = system: Fibrinogen (Alexa647-labelled); assay: fibrinogen binders on compound microarrays, profiling panel, artefact control for SMM control-protein annotation, biochemical, small-molecule microarray, 635/667 nm fluorescence (AID 1131); conditions: fibrinogen-A647 binding fluorescence, higher = more signal;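 further: z-score merges 667 nm fluorescence with per-spot signal-to-noise over triplicate slides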
[5] = target: Follistatin (Homo sapiens) (UniProt P19883); assay: follistatin binders on small-molecule microarrays, primary screen, biochemical, small-molecule microarray, 635/667 nm fluorescence (AID 1132); conditions: FST binding, 635 nm fluorescence, higher = more signal
[6] = target: Fibroblast growth factor 2 (Homo sapiens) (UniProt P09038); assay: FGF2 binders on small-molecule microarrays, primary screen, biochemical, small-molecule microarray, 635/667 nm fluorescence (AID 1133); conditions: small-molecule microarray binding, FGF2, fluorescence 635/667; higher = more signal
[7] = mitochondrial membrane potential change in A549 cells, profiling panel, cell-based, JC-1 fluorescence, basal, 24 h, 100 nL (AID 1138); conditions: higher = more signal;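 further: A549 lung adenocarcinoma cells under basal conditions with no added stimulus; test concentration not given here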
Lefty1 = Lefty1 binders on small-molecule microarrays, primary screen, biochemical, small-molecule microarray, 635/667 nm fluorescence (AID 1139); conditions: small-molecule microarray binding, fluorescence 635/667; higher = more signal
[8] = system: wheat germ agglutinin (Triticum aestivum), Alexa647-labelled; assay: wheat germ agglutinin binders on compound microarrays, profiling panel, artefact control for SMM control-protein annotation, biochemical, small-molecule microarray, 635/667 nm fluorescence (AID 1140); conditions: WGA-A647 binding, 635 nm fluorescence, higher = more signal;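 further: score merges 667 nm feature emission with signal to noise over triplicate slides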
[9] = target: Luciferin 4-monooxygenase (Photinus pyralis) (UniProt P08659); assay: firefly luciferase enzyme inhibitors, primary screen, biochemical, luminescence, purified enzyme, 2006 set (AID 1141); conditions: SteadyGlo luminescence, 30 min, higher = more signal, called active from +8 up or from −8 down;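 further: cell-free assay with purified firefly luciferase at 100 ng per well in PBS; test concentration not given here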
[10] = system: Wnt5a (protein binding on small-molecule microarray); assay: Wnt5a binders on small-molecule microarray, primary screen, biophysical, 635/667 nm fluorescence (AID 1142); conditions: 635 nm fluorescence, higher = more signal;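 further: fluorescence read at 667 nm with signal to noise per printed feature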
[11] = cell viability in Huh7 cells, primary screen, cytotoxicity control for HCV replication inhibitor project, CellTiter-Glo luminescence, basal, 48 h (AID 1143); conditions: Huh7 HCV replicon, higher = more signal, called active from +8 up or from −8 down;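 further: Huh7 hepatoma cells carrying a hepatitis C replication reporter with no stimulus; test concentration not given here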
[12] = CREB reporter modulators without forskolin, primary screen, cell-based, PC12, CRE-LacZ reporter, unstimulated (AID 1145); conditions: no forskolin, luminescence, 4.5 h, higher = more signal, called active from +8 up or from −8 down
[13] = CREB reporter modulators under forskolin, primary screen, cell-based, PC12, CRE-LacZ reporter, forskolin-stimulated (AID 1146); conditions: luminescence, 4.5 h, higher = more signal, called active from +8 up or from −8 down;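 further: PC12 cells with 6xCRE LacZ reporter stimulated by forskolin 10 µM; beta-galactosidase reporter signal reflecting CREB driven transcription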
[14] = target: Streptavidin (Streptomyces avidinii) (UniProt P22629); assay: streptavidin binders on small-molecule microarray, primary screen, artefact control for SMM compound annotation, biophysical, 635/667 nm fluorescence (AID 1147); conditions: streptavidin binding, higher = more signal;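 further: signal reflects streptavidin binding to arrayed compounds as a control protein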
[15] = small-molecule binders of probe aInhba, primary screen, biochemical, small-molecule microarray, 635/667 nm fluorescence (AID 1148); conditions: higher = more signal;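 further: score merges 667nm spot fluorescence with signal-to-noise for antibody binding to printed compounds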
Torsin-1A (Homo sapiens) [16] = target: Torsin-1A (Homo sapiens) (UniProt O14656); assay: torsin A binders from cell lysate, primary screen, small-molecule microarray, wild-type, 635/667 nm (AID 1149); conditions: COS7 hTOR1A-WT lysate, 635 nm fluorescence, higher = more signal
Torsin-1A (Homo sapiens) [17] = target: Torsin-1A (Homo sapiens) (UniProt O14656); assay: small-molecule binders of mutant TOR1A in lysate, primary screen, cell lysate, small-molecule microarray, COS7 lysate, 635/667 nm fluorescence (AID 1150); conditions: COS7 hTOR1A mutant lysate, 635 nm fluorescence, higher = more signal;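 further: score pools 667 nm emission and signal to noise measuring lysate protein binding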
[18] = system: Sonic hedgehog protein (Shh); assay: small-molecule binders of Shh protein, primary screen, biochemical, small-molecule microarray, 635/667 nm fluorescence (AID 1151); conditions: small-molecule microarray binding, 635 nm fluorescence; higher = more signal;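 further: Shh protein binding to compounds spotted on small-molecule microarray slides; score combines spot fluorescence intensity with signal-to-noise across triplicate slides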

Luciferin 4-monooxygenase (Photinus pyralis), sequence (P08659 whole entry, looked up): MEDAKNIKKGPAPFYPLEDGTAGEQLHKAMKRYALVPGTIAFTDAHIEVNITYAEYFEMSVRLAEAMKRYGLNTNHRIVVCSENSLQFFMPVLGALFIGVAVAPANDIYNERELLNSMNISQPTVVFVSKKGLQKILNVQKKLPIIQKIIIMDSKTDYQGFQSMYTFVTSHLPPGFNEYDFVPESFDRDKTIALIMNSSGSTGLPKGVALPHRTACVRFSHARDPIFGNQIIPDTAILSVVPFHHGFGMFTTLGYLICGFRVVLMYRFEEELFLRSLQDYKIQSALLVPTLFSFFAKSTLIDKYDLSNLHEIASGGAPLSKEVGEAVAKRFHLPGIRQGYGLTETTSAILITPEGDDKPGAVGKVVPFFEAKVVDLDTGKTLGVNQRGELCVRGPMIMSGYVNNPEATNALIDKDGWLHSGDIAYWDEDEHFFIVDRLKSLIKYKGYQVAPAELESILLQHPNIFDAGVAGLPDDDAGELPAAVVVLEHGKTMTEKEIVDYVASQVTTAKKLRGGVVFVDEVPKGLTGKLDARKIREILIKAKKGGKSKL
Streptavidin (Streptomyces avidinii), sequence (P22629 whole entry, looked up): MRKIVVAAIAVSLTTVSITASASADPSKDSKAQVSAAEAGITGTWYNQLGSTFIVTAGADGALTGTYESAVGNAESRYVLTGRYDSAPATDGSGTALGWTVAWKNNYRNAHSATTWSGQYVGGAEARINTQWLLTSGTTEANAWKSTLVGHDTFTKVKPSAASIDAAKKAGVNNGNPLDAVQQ
Fibroblast growth factor 2 (Homo sapiens), sequence (P09038 whole entry, looked up): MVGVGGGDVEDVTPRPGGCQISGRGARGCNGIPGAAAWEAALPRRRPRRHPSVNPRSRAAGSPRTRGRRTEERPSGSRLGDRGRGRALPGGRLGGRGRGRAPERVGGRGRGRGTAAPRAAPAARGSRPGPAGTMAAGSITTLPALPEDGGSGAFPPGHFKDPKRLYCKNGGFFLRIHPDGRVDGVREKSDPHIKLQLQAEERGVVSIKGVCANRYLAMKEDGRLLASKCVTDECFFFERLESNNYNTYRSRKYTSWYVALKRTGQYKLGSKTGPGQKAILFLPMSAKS
Follistatin (Homo sapiens), sequence (P19883 whole entry, looked up): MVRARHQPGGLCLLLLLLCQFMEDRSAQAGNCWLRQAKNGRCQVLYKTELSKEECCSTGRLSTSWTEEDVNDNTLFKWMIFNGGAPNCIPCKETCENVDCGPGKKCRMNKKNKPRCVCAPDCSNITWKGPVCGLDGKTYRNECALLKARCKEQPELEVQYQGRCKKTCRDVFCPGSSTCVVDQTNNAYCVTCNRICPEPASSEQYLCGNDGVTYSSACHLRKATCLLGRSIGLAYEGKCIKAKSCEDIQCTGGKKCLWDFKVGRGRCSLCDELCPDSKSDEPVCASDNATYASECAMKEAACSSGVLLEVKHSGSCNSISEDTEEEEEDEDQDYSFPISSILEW
Torsin-1A (Homo sapiens), sequence (O14656 whole entry, looked up): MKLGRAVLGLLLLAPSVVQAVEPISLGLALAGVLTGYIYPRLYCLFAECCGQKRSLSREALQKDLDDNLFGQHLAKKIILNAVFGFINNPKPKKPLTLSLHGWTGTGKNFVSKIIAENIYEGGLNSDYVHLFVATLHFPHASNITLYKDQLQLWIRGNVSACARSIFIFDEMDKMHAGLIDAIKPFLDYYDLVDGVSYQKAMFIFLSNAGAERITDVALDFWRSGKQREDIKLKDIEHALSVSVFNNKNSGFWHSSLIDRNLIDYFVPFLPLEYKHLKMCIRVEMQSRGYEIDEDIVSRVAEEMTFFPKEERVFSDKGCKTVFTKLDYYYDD
Focal adhesion kinase 1 (Homo sapiens), sequence (Q05397 whole entry, looked up): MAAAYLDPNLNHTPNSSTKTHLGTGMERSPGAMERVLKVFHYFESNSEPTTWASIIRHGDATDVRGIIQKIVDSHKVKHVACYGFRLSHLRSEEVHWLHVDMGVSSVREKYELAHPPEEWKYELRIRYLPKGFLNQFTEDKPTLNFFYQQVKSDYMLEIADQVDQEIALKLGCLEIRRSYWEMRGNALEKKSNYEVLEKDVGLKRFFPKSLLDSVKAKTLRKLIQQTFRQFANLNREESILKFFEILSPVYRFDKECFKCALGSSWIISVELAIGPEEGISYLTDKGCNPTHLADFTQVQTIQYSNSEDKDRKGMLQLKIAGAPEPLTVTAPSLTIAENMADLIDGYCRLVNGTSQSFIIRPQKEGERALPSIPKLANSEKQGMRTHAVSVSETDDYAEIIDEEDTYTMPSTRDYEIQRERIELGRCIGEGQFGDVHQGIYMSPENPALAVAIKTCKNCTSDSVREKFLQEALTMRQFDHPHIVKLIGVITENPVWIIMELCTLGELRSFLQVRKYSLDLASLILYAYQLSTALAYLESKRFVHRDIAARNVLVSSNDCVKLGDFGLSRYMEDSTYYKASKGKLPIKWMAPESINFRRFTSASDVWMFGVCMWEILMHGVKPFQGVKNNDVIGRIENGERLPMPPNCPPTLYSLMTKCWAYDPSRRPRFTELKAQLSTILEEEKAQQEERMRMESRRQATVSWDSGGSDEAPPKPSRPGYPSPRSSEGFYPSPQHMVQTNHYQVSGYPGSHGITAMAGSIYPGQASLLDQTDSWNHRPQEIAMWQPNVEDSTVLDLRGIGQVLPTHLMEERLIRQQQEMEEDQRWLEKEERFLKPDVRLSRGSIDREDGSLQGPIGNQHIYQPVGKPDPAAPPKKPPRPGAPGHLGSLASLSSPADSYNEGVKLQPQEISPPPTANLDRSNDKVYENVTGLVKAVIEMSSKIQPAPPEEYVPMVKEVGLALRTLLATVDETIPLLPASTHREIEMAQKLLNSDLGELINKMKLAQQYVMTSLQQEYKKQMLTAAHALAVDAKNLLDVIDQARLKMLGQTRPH

Compound | composite z-score [1] | composite z-score [2] | composite z-score [3] | composite z-score [4] | composite z-score [5] | composite z-score [6] | z-score [7] | composite z-score (Lefty1) | composite z-score [8] | z-score [9] | composite z-score [10] | z-score [11] | z-score [12] | z-score [13] | composite z-score [14] | composite z-score [15] | composite z-score (Torsin-1A (Homo sapiens) [16]) | composite z-score (Torsin-1A (Homo sapiens) [17]) | composite z-score [18]
C=CCN1C(=O)[C@]2(O[C@H](CCn3cc(CCO)nn3)[C@@H]([Si](C)(C)c3ccc(OC)cc3)[C@@H]2C)c2cc(NC(=O)c3ccc(OC)cc3)ccc21 | 0.94 | 1.14 | 0.611 | 0.708 | 1.35 | 1.2 | 2.37 | 1.01 | 0.816 | -2.28 (inactive) | 0.46 | -4.16 (inactive) | 7.29 (inactive) | -1.63 (inactive) | 0.132 | -0.0598 | 1.06 | 0.66 | 1.61
COc1cc([C@@H]2N[C@H](C(=O)O)Cc3c2[nH]c2ccccc32)cc(OC)c1OC | 0.386 | 0.431 | 0.161 | 0.514 | 0.275 | 0.254 | 0.559 | 0.531 | 0.373 | -0.538 (inactive) | 0.102 | -1.81 (inactive) | 0.108 (inactive) | -1.69 (inactive) | 0.0855 | -0.0102 | 0.257 | 0.285 | 0.342
C[C@H]1NC(=O)[C@@H](C)NC(=O)[C@@]23C(=O)N[C@@H](Cc4ccccc4)C2[C@H](C)[C@@]2(C)O[C@H]2C3/C=C/C/C=C\CNC1=O (some centres undefined) | -0.759 | -1.84 | -0.801 | -0.388 | 0.117 | 0.0213 | 1.07 | -0.0767 | 0.0969 | -0.919 (inactive) | 0.0845 | -0.333 (inactive) | 3.4 (inactive) | -1.32 (inactive) | -0.594 | -0.128 | 0.153 | -0.354 | 0.651
[N-]=[N+]=NCc1ccccc1C[C@]1(C(N)=O)N=C(c2ccc(OCCCO)cc2)O[C@H]1c1ccccc1CN=[N+]=[N-] | 3.15 | 0.974 | 1.21 | 0.98 | 1.01 | 0.19 | 1.3 | -0.621 | 1.32 | -3.84 (inactive) | 0.447 | -5.2 (inactive) | 1.08 (inactive) | -0.375 (inactive) | 1.68 | 0.17 | 0.105 | 0.369 | -0.742
COC(=O)C1=CC(c2ccc(CO)cc2)=CC(C2CC2)N(Cc2sc3ccccc3c2Cl)C=C1C(=O)OC (centres undefined) | 3.42 | 1.19 | 1.46 | 0.896 | 0.851 | 0.3 | 2.04 | 0.573 | 1.49 | -1.55 (inactive) | 0.213 | -5.35 (inactive) | 0.272 (inactive) | -1.57 (inactive) | 2.25 | 0.23 | 0.454 | 1.45 | 0.313
C=CCC(OC(C)=O)[C@@H]1[C@@H](N(Cc2ccc(-c3ccccc3)cc2)C(=O)c2ccc(C)cc2)c2cc(OCCCO)ccc2N1C(=O)c1ccc(-c2ccccc2)cc1 (some centres undefined) | -0.958 | 0.438 | 0.248 | -0.195 | 0.217 | 0.0217 | 2.98 | -0.166 | 0.258 | -1.81 (inactive) | 0.504 | -1.62 (inactive) | 1.73 (inactive) | -0.782 (inactive) | 0.0598 | 0.0884 | -0.0824 | 0.119 | 0.0223
CSCC[C@@H]1NC(=O)CC=C[C@@H](C)COC(=O)[C@H](CCSC)NC(=O)CC=C[C@@H](C)COC1=O | -0.158 | -0.111 | -0.388 | 0.017 | 0.129 | 0.296 | 1.01 | 0.531 | -0.725 | -0.731 (inactive) | 0.119 | -3.38 (inactive) | -0.389 (inactive) | -0.837 (inactive) | -0.563 | -0.146 | 0.138 | 0.291 | 0.493
CCC(=O)[C@]12O[C@@]3([C@@H]4C(=O)OCC[C@@H]41)N(Cc1ccccc1)C(C)=C(C(=O)OC)[C@@H](c1ccccc1)N3C2=O | -0.97 | -2.31 | 0.0625 | -1.35 | -0.65 | -0.715 | 1.27 | 0.197 | -0.803 | -1.36 (inactive) | -0.183 | -0.596 (inactive) | 1.01 (inactive) | -1.32 (inactive) | -0.444 | -0.0448 | -0.453 | -0.296 | 1.16
Cc1ccc(S(=O)(=O)N[C@H]2COC(=O)CC=C[C@H](C)COC(=O)N[C@@H](C)C(=O)CC=C[C@@H]2C)cc1 | -0.45 | -0.368 | -0.502 | -0.446 | 0.953 | 1.43 | 0.204 | 1.65 | -0.557 | -0.537 (inactive) | 0.177 | -1.67 (inactive) | 1.6 (inactive) | -0.933 (inactive) | -0.184 | -0.142 | 0.771 | 0.555 | 1.01
COCCOC(=O)N1C(=O)[C@@]2(c3cc(C#CC4(O)CCCCCC4)ccc31)[C@H](C(=O)N1CCCCCCC1)[C@H]1C(=O)O[C@H](c3ccccc3)[C@H](c3ccccc3)N1[C@@H]2c1ccc(O)cc1 | 1.25 | 1.22 | 0.646 | 0.72 | 1.48 | 0.536 | 0.208 | 1.08 | 1.38 | -1.27 (inactive) | 0.464 | -4.34 (inactive) | -0.211 (inactive) | -1.68 (inactive) | 1.16 | 1.01 | 1.27 | 0.889 | 1.68
CO[C@@H]1COC(=O)CC=C[C@H](C)COC(=O)[C@H](Cc2ccccc2)NC(=O)CC=C[C@H]1C | 0.236 | -1.13 | -0.389 | -0.811 | 0.997 | 1.38 | 1.5 | 1.54 | -1.61 | -0.964 (inactive) | -0.108 | -0.87 (inactive) | -0.202 (inactive) | -1.63 (inactive) | -0.457 | -0.438 | 1.46 | 0.793 | 1.73
